In PubChem BioAssay AID1159580 (chemical genetic matrix, 2015):
Screen size: about 5,500 compounds; about 2,000 (36%) were called active. About 18% were inconclusive and are not listed. Rule as the data show it: active = normalized growth mostly below about 0.91 (no sharp cut-off); inconclusive = no clear call, values can overlap the other calls; inactive = mostly above about 0.92. This is one part of the list.

Experiment: chemical genetic growth profiling, strain panel (AID 1159580);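 also: tested at 20 µM; growth read once vehicle control cultures reached saturation at 30 °C; 1 = growth at the plate median or of vehicle wells; lower values mean less growth of the strain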
Details: growth OD
[1] = S. cerevisiae deletion strains, locus YDL101C, strain DUN1, hits give low values
[2] = S. cerevisiae deletion strains, locus YHR030C, strain SLT2, hits give low values
[3] = S. cerevisiae deletion strains, locus YBR229C, strain ROT2, hits give low values
[4] = S. cerevisiae deletion strains, locus YDR150W, strain NUM1, hits give low values
[5] = S. cerevisiae deletion strains, locus YEL061C, strain CIN8, hits give low values
[6] = S. cerevisiae deletion strains, locus YGR078C, strain PAC10, hits give low values
[7] = S. cerevisiae deletion strains, locus YHR087W, strain rtc3, hits give low values
[8] = S. cerevisiae deletion strains, locus YJL187C, strain SWE1, hits give low values
[9] = S. cerevisiae deletion strains, locus YJR043C, strain POL32, hits give low values
[10] = S. cerevisiae deletion strains, locus YJR075W, strain HOC1, hits give low values
[11] = S. cerevisiae deletion strains, locus YKL190W, strain CNB1, hits give low values
[12] = S. cerevisiae deletion strains, locus YLR039C, strain RIC1, hits give low values
[13] = S. cerevisiae deletion strains, locus YLR058C, strain SHM2 (second series), hits give low values
[14] = S. cerevisiae deletion strains, locus YLR085C, strain ARP6, hits give low values
[15] = S. cerevisiae deletion strains, locus YLR262C, strain YPT6, hits give low values
[16] = S. cerevisiae deletion strains, locus YML094W, strain GIM5, hits give low values
[17] = S. cerevisiae deletion strains, locus YMR219W, strain ESC1, hits give low values
[18] = S. cerevisiae deletion strains, locus YMR263W, strain SAP30, hits give low values
[19] = S. cerevisiae deletion strains, locus YNL153C, strain GIM3, hits give low values
[20] = S. cerevisiae deletion strains, locus YNL298W, strain CLA4 (second series), hits give low values
[21] = S. cerevisiae deletion strains, locus YNL322C, strain KRE1, hits give low values
[22] = S. cerevisiae deletion strains, locus YNR030W, strain Alg12, hits give low values
[23] = S. cerevisiae deletion strains, locus YPL055C, strain LGE1, hits give low values
[24] = S. cerevisiae deletion strains, locus YPL241C, strain CIN2, hits give low values
[25] = S. cerevisiae deletion strains, locus YPR135W, strain CTF4, hits give low values

Measured: normalized growth

CCOC(=O)c1cnc(-c2ccccn2)[nH]c1=O
active: S. cerevisiae deletion strains, locus YER123W, strain YCK3, hits give low values 0.453 | [2] 0.734 | S. cerevisiae deletion strains, locus YHR079C, strain IRE1, hits give low values 0.426 | S. cerevisiae deletion strains, locus YJL095W, strain BCK1, hits give low values 0.432 | S. cerevisiae deletion strains, locus YLR113W, strain HOG1, hits give low values 0.487 | S. cerevisiae deletion strains, locus YOR231W, strain MKK1, hits give low values 0.413 | S. cerevisiae deletion strains, locus YPL256C, strain CLN2, hits give low values 0.464
inactive: S. cerevisiae deletion strains, locus YAR019C, strain CDC15, hits give low values 0.933 | S. cerevisiae deletion strains, locus YBL105C, strain PKC1, hits give low values 0.955 | S. cerevisiae deletion strains, locus YBR135W, strain CKS1, hits give low values 0.932 | S. cerevisiae deletion strains, locus YBR136W, strain MEC1, hits give low values 0.94 | S. cerevisiae deletion strains, locus YBR160W, strain CDC28, hits give low values 0.934 | S. cerevisiae deletion strains, locus YDL017W, strain CDC7, hits give low values 0.957 | S. cerevisiae deletion strains, locus YDL028C, strain MPS1, hits give low values 0.94 | [1] 0.955 | S. cerevisiae deletion strains, locus YDL108W, strain KIN28, hits give low values 0.943 | S. cerevisiae deletion strains, locus YDL132W, strain cdc53, hits give low values 0.948 | S. cerevisiae deletion strains, locus YDL214C, strain PRR2, hits give low values 0.825 | S. cerevisiae deletion strains, locus YDR052C, strain DBF4, hits give low values 0.952 | S. cerevisiae deletion strains, locus YDR054C, strain cdc34, hits give low values 0.899 | S. cerevisiae deletion strains, locus YDR226W, strain ADK1, hits give low values 0.935 | S. cerevisiae deletion strains, locus YDR477W, strain SNF1, hits give low values 0.85 | S. cerevisiae deletion strains, locus YER133W, strain GLC7, hits give low values 0.856 | S. cerevisiae deletion strains, locus YFL009W, strain cdc4, hits give low values 0.907 | S. cerevisiae deletion strains, locus YFL029C, strain CAK1, hits give low values 0.932 | S. cerevisiae deletion strains, locus YFR003C, strain YPI1, hits give low values 0.947 | S. cerevisiae deletion strains, locus YFR019W, strain FAB1, hits give low values 0.819 | S. cerevisiae deletion strains, locus YFR028C, strain CDC14, hits give low values 0.937 | S. cerevisiae deletion strains, locus YGR040W, strain KSS1, hits give low values 0.866 | S. cerevisiae deletion strains, locus YGR052W, strain FMP48, hits give low values 0.69 | S. cerevisiae deletion strains, locus YGR092W, strain DBF2, hits give low values 0.638 | S. cerevisiae deletion strains, locus YHR082C, strain KSP1, hits give low values 0.839 | S. cerevisiae deletion strains, locus YHR205W, strain SCH9, hits give low values 0.965 | S. cerevisiae deletion strains, locus YIL147C, strain SLN1, hits give low values 0.935 | S. cerevisiae deletion strains, locus YJL128C, strain PBS2, hits give low values 1.01 | S. cerevisiae deletion strains, locus YJL157C, strain FAR1, hits give low values 0.743 | S. cerevisiae deletion strains, locus YJR016C, strain ILV3, hits give low values 0.934 | S. cerevisiae deletion strains, locus YJR066W, strain TOR1 (second series), hits give low values 0.741 | S. cerevisiae deletion strains, locus YJR066W, strain TOR1, hits give low values 0.652 | S. cerevisiae deletion strains, locus YKL048C, strain ELM1, hits give low values 0.927 | S. cerevisiae deletion strains, locus YKL067W, strain YNK1, hits give low values 0.818 | S. cerevisiae deletion strains, locus YKL101W, strain HSL1, hits give low values 0.871 | S. cerevisiae deletion strains, locus YKL193C, strain SDS22, hits give low values 0.917 | S. cerevisiae deletion strains, locus YKL203C, strain TOR2, hits give low values 0.901 | S. cerevisiae deletion strains, locus YLR133W, strain CKI1, hits give low values 0.834 | S. cerevisiae deletion strains, locus YLR403W, strain SFP1, hits give low values 0.785 | S. cerevisiae deletion strains, locus YML070W, strain DAK1, hits give low values 0.744 | S. cerevisiae deletion strains, locus YMR001C, strain CDC5, hits give low values 0.934 | S. cerevisiae deletion strains, locus YMR205C, strain PFK2 (second series), hits give low values 0.848 | S. cerevisiae deletion strains, locus YMR277W, strain FCP1, hits give low values 0.922 | S. cerevisiae deletion strains, locus YNL006W, strain LST8, hits give low values 0.966 | S. cerevisiae deletion strains, locus YNL020C, strain ARK1, hits give low values 0.833 | S. cerevisiae deletion strains, locus YNL161W, strain CBK1, hits give low values 0.933 | S. cerevisiae deletion strains, locus YNL183C, strain NPR1, hits give low values 0.603 | S. cerevisiae deletion strains, locus YNL207W, strain RIO2, hits give low values 0.926 | S. cerevisiae deletion strains, locus YNL222W, strain SSU72, hits give low values 0.921 | S. cerevisiae deletion strains, locus YNL307C, strain MCK1 (second series), hits give low values 0.759 | S. cerevisiae deletion strains, locus YOL078W, strain AVO1, hits give low values 0.92 | S. cerevisiae deletion strains, locus YOL136C, strain PFK27, hits give low values 0.752 | S. cerevisiae deletion strains, locus YOR061W, strain CKA2, hits give low values 0.835 | S. cerevisiae deletion strains, locus YOR119C, strain RIO1, hits give low values 0.863 | S. cerevisiae deletion strains, locus YOR329C, strain SCD5, hits give low values 0.948 | S. cerevisiae deletion strains, locus YPL031C, strain PHO85, hits give low values 0.82 | S. cerevisiae deletion strains, locus YPL153C, strain RAD53, hits give low values 0.759 | S. cerevisiae deletion strains, locus YPL204W, strain HRR25, hits give low values 0.773 | S. cerevisiae deletion strains, locus YPL209C, strain IPL1, hits give low values 0.946 | S. cerevisiae deletion strains, locus YPR025C, strain CCL1, hits give low values 0.953 | S. cerevisiae deletion strains, locus YPR106W, strain ISR1, hits give low values 0.944 | S. cerevisiae deletion strains, locus YPR111W, strain DBF20, hits give low values 0.939 | S. cerevisiae deletion strains, strain NNK1, hits give low values 0.932 | S. cerevisiae deletion strains, strain TSCII, hits give low values 0.916

CCOC(=O)c1c[nH]c2c(F)cccc2c1=O
inactive: [3] 1 | S. cerevisiae deletion strains, locus YCL061C, strain MRC1, hits give low values 0.985 | [1] 0.963 | [4] 0.963 | [5] 1.04 | [6] 0.982 | [2] 1.03 | [7] 1.02 | [8] 1.01 | [9] 0.988 | [10] 0.973 | [11] 0.993 | [12] 1.06 | [13] 1.01 | [14] 1.03 | [15] 1.04 | [16] 1.02 | [17] 0.997 | [18] 1.01 | [19] 0.973 | [20] 0.981 | [21] 0.996 | [22] 0.978 | [23] 1.02 | [24] 0.962 | [25] 0.985 | S. cerevisiae strains, strain wild type, hits give low values 0.989

CCOC(=O)c1cnc(SCC(=O)c2ccc(Cl)cc2Cl)[nH]1
inactive: S. cerevisiae deletion strains, locus YAL013W, strain DEP1, hits give low values 1 | [3] 1 | [1] 1 | [4] 1.02 | [5] 1.03 | [6] 1.02 | [2] 0.936 | [7] 1.01 | [8] 1.03 | [9] 0.999 | [10] 1 | [11] 0.993 | [12] 0.934 | [13] 1.01 | [14] 1.06 | [15] 0.914 | [16] 1.01 | [17] 1.01 | [18] 0.938 | [19] 1 | [20] 1.04 | [21] 1.01 | [22] 0.988 | [23] 1.08 | [24] 1.01 | [25] 0.851
